Laboratory results taken from PubChem BioAssay (Tox21).
Values joined by “and” are separate entries in the source; they are usually repeats but may differ in a detail not shown here. Identical values can stand only once. Results filed as inconclusive are left out. Active and inactive are the calls of the source. Calls come from the whole dose curve; as a rule, active = well fitted cell-killing curve with a large enough effect in the repeat runs; inconclusive = weak or mixed curves, or effect the other way; inactive = flat fitted curve, though single readings scatter.

Experiment: qHTS RealTime-Glo MT Cell Viability Assay in HEK293 cells - 24 hour (AID 1224886); note: nearly all actives have a fitted effect of over 50% in size; for activity change, negative = cytotoxicity: top concentration of the series differs between compounds
Settings: RealTime-Glo luminescence; series mostly up to 76.8 µM; activity change, negative = cytotoxicity: at the top concentration
Excerpt: National Center for Advancing Translational Sciences [NCATS]
NIH Chemical Genomics Center [NCGC]
U.S. Environmental Protection Agency [EPA]
National Institutes of Environmental Health Sciences [NIEHS]
National Toxicology Program [NTP]
U.S. Food and Drug Administration [FDA]
Measure of cell viability is critical in the cell-base assay. Analysis of cell viability is necessary for the characterization of cell responses to cytotoxic drugs and environmental stress. A RealTime-Glo MT Cell Viability Assay to monitor cell viability in real time of continues cell culture during 40 hours of compound treatment was used to screen Tox21 10K library compounds in Hek293 cells. The RealTime-Glo MT Cell Viability Assay is a nonlytic, homogeneous, bioluminescent method to measure cell viability in real time using a simple, plate-based method. The assay involves adding NanoLuc luciferase and a cell-permeant prosubstrate to cells in culture. Viable cells reduce the proprietary prosubstrate to generate a substrate for NanoLuc luciferase. This substrate diffuses from cells into the surrounding culture medium, where it is rapidly used by the NanoLuc Enzyme to produce a luminescent signal. The signal correlates with the number of viable cells, making the assay well suited for cytotoxicity studies.
Tox21 Assay Protocol Summary:
The mixture of Hek293 cell suspension and reagents were dispensed at 600cells/6 ul/well in 1536-well tissue culture treated black solid bottom plates using a Multidrop dispenser. After the assay plates were incubated at a 37 C/5% CO2 incubator for 5 hours, 23 nL of compounds dissolved in DMSO, positive and negative controls was transferred to the assay plate by a pintool work station. The plates were incubated at 37 C for 40 hours. The luminescence intensity were measured at 0h, 8h, 16h, 24h, 32h and 40h time points using ViewLux plate reader during compound treatment.
% is set by controls: 0 for no effect and ±100 for the full control effect; potency is the fitted concentration of half-maximal effect.

Compound | activity change, negative = cytotoxicity | Potency
NCCCN1CCOCC1 | -8.31% (inactive) | –
OCc1cc(C(O)CNCCCCCCOCCCCc2ccccc2)ccc1O (stereo not given) | – | 19 µM (active)
CCCCCCCCCCCCCCCCOS(=O)(=O)O | -21.2% [at 35.3 µM] (inactive) | –
CCCCCCCN | -9.61% (inactive) | –
CCOCC(O)COc1ccc(NC(=O)CC[S+](C)C)cc1 (stereo not given) | 3.12% [at 35.3 µM] (inactive) | –
CN(C)CCN(Cc1ccsc1)c1ccccn1 | 2.33% [at 35.3 µM] (inactive) | –
CCCCC1=NC2(CCCC2)C(=O)N1Cc1ccc(-c2ccccc2-c2nn[nH]n2)cc1 | 2.36% [at 35.3 µM] (inactive) | –
CC1=CCCC(C)(C)C12CCC(C)O2 (stereo not given) | -7.57% (inactive) | –
C=CC(=O)OCCOCCOCCOCCOC(=O)C=C | – | 34.8 µM (active) and 30.6 µM (active)
Cc1ccc(N=Nc2c(O)c(C(=O)O)cc3ccccc23)c(S(=O)(=O)O)c1 | 1.95% [at 35.3 µM] (inactive) | –
CCC(CC)Nc1ccc(C)c(C)c1 | 0.837% (inactive) | –
O=C(NCC1CN(c2ccc(N3CCOCC3=O)cc2)C(=O)O1)c1ccc(Cl)s1 (stereo not given) | -18.9% [at 35.3 µM] (inactive) | –
C=CCOc1ccccc1OCC(O)CNC(C)C (stereo not given) | 1.7% [at 35.3 µM] (inactive) | –
O=C1C(O)=C(O)C(=O)C(O)=C1O | -6.97% [at 35.3 µM] (inactive) | –
O=C1CCC(=O)O1 | 2.24% (inactive) | –
C1CCCNCCC1 | 1.63% (inactive) | –
Nc1cc(C(=O)O)c(O)c(S(=O)(=O)O)c1 | 8.55% (inactive) | –
COC(=O)c1ccc(I)cc1S(=O)(=O)NC(=O)Nc1nc(C)nc(OC)n1 | -7.07% (inactive) | –
CC(=O)c1cccc([N+](=O)[O-])c1 | 7.4% (inactive) | –
CCCCc1ncc(/C=C(\Cc2cccs2)C(=O)O)n1Cc1ccc(C(=O)O)cc1 | 1.73% [at 35.3 µM] (inactive) | –

Compound | activity change, negative = cytotoxicity | Potency
CN(C)CCOC(c1ccccc1)c1ccc(Br)cc1 (stereo not given) | -28% [at 35.3 µM] (inactive) | –
O=C1c2ccccc2S(=O)(=O)N1CCCCN1CCN(c2ncccn2)CC1 | -2.17% [at 35.3 µM] (inactive) | –
CCC(C)(C)CC | -6.09% (inactive) | –
COc1ccc(C(=O)Nc2nc3ccccc3c(NCc3ccccc3)c2C#N)cc1 | -20.2% (inactive) | –
ClCCOCCOCCCl | 5.14% (inactive) | –
C/C(=C(\CCOP(=O)(O)O)SC(=O)c1ccccc1)N(C=O)Cc1cnc(C)nc1N | 2.35% [at 6.97 µM] (inactive) | –
COCC(C)OC(C)=O (stereo not given) | 1.73% (inactive) | –
COC(C)(C)CCO | 3.21% (inactive) | –
C=C1[C@H]2CC[C@@H]3[C@H]2C(C)(C)CCC[C@]13C | 7.17% (inactive) | –
OC[C@H]1O[C@@H](OCCc2ccc(O)cc2)[C@H](O)[C@@H](O)[C@@H]1O | 9.81% [at 35.3 µM] (inactive) | –
Cc1cccc(Nc2ccccc2)c1 | -18.2% (inactive) | –
Nc1cccc([N+](=O)[O-])c1 | 2.05% (inactive) | –
CC1=CC[C@H](C(C)C)C=C1 | 2% (inactive) | –
CCOC(=O)C1=C[C@]2(CC)CCCN3CCc4c(n1c1ccccc41)[C@@H]32 | -15.8% [at 35.3 µM] (inactive) | –
CN1CCN(C(c2ccccc2)c2ccccc2)CC1 | 3.02% [at 35.3 µM] (inactive) | –
CCCCCCCCCCCCCCOS(=O)(=O)O | -10.5% (inactive) | –
CN1Cc2cc(C(=O)N3CCC(C4CCNCC4)CC3)ccc2NC(CC(=O)O)C1=O (stereo not given) | 7.25% [at 35.3 µM] (inactive) | –
O=C(O)C(S)C(S)C(=O)O (stereo not given) | 6.22% [at 35.3 µM] (inactive) | –
C[N+]1(C)CCC(OC(=O)C(O)(c2ccccc2)C2CCCC2)C1 (stereo not given) | 1.18% [at 35.3 µM] (inactive) | –
C=CC(=O)OCCOCCOC(=O)C=C | – | 31 µM (active)
